Giardia FBPA inh – blocks Giardia fructose-bisphosphate aldolase activity; A8B2U2; purified Giardia FBPA; Potency, µM (titrated, usually from 59.6 µM), most hits filed as inhibitors; 290,000 compounds, 0.71% hits; AID 2451; further: nearly all actives have a fitted effect of over 55% in size
Target sequence (A8B2U2 whole entry, looked up): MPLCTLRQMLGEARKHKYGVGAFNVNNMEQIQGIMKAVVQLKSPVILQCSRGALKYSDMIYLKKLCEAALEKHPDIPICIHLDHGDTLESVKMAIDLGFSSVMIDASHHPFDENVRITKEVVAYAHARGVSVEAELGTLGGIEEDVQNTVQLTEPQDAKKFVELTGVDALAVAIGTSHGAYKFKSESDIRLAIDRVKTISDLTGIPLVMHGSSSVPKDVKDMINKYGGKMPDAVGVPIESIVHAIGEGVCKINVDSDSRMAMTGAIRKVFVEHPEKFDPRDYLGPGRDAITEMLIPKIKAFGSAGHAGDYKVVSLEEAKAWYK
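40 nM FBPA preincubated 10 min at RT with compound (up to 57.5 uM final), then substrate plus GAPDH/TPI/NAD/arsenate coupling and diaphorase/resazurin added. Fluorescence read after 20 min at RT, 525/598 nm.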
FMDV antiviral – antivirals against foot and mouth disease virus. FMDV antiviral cell-based qHTS. Potency, µM (doses to about 57.9 µM), hits mostly inhibitors. 410,000 compounds, 1.2% hits. AID 1159524; calls by dose curve; tested in HEK293T cells; further: read-out not given here; nearly all actives have a fitted effect of over 45% in size
HCMV inh – human cytomegalovirus inhibition. HFF cells, HCMV-luciferase reporter, 72 h; active compounds read low. activity change, negative = inhibition, % at 57.5 µM. 410,000 compounds, 4.5% hits. AID 1259415; in the data active means activity change below about -60%; inconclusive means no clear call, values can overlap the other calls; inactive means above about -39%
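Inhibition of viral replication was scored as loss of reporter luminescence in HFFs infected with HCMV-luciferase (MOI 1 PFU/cell) for 72 h; compounds tested at 2 doses, normalized to buffer and Salinomycin controls.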
Lassa entry inh – Lassa virus entry inhibition. 300,000 compounds, 1.2% hits. Potency, µM (titrated, usually from 37.9 µM), most hits filed as inhibitors. Lassa virus pseudotype entry inhibition, cell reporter. AID 540256; calls by dose curve; tested in HEK293 cells; further: nearly all actives have a fitted effect of over 50% in size
HCV inh – blocks hepatitis C virus; Huh7.5.1 HCVcc-Cre infection, luciferase reporter, 44 h; Potency, µM (doses to about 41.8 µM), actives largely listed as inhibitors; 340,000 compounds, 3.4% hits
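A cell-based infection assay in which seeded cells (1,000 per well) receive test compound after 4 h, are inoculated with HCVcc-Cre at approximately 0.5 moi, and are incubated 44 h before luminescence detection.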
Marburg entry inh – inhibitors of Marburg virus binding or cell entry; Marburg virus pseudotyped entry inhibition, cell reporter; Potency, µM (titrated, usually from 37.8 µM), hits mostly inhibitors; 300,000 compounds, 1.8% hits; AID 540276; calls by dose curve; tested in HEK293 cells
Large screens that a line does not name were inactive. The list is not random: actives were taken first. Their share in the collection is about 8.3%. Unless noted, the call rests on the fitted dose curve; in most records, active means well fitted curve in the direction sought with a large enough effect; inconclusive means small, poorly fitted or top-dose-only effect, or another doubt; inactive means no such curve, though single readings can be large; an effect the other way counts as inactive or inconclusive.

O=C(CN1C(=O)COc2ccccc21)Nc1ccccc1F	none (no result: Lassa entry inh, Marburg entry inh)
C=C(C(=O)c1ccccc1)C(C)C(=C)C(=O)c1ccccc1	FMDV antiviral inconclusive, HCMV inh -99.9, Lassa entry inh 17.8µM, HCV inh 14.1µM, Marburg entry inh 7.94µM
O=C(CC(c1ccccc1)c1cc(Br)ccc1O)NCC1(c2ccccc2)CCCC1 (centres undefined)	FMDV antiviral inconclusive, HCMV inh -105, Lassa entry inh inconclusive, Marburg entry inh inconclusive (no result: Giardia FBPA inh, HCV inh)
CN1NC(=O)c2ccccc2NC1=S	HCMV inh -60.7 (no result: Giardia FBPA inh, FMDV antiviral, Lassa entry inh, HCV inh, Marburg entry inh)
CCCCNC(=O)c1nc2cc(C)c(C)cc2nc1-c1cccc(Br)c1	HCMV inh -94 (no result: Giardia FBPA inh, FMDV antiviral, Lassa entry inh, HCV inh, Marburg entry inh)
COc1ccc(CNc2ncncc2-c2ccc(N(C)C)cc2)c(OC)c1	none (no result: HCMV inh, Lassa entry inh, HCV inh, Marburg entry inh)
NC(Cc1ccc(F)cc1)c1csc(NC(=O)NC(c2ccccc2)c2ccccc2)n1 (centres undefined)	FMDV antiviral inconclusive, HCMV inh -103 (no result: Giardia FBPA inh, Lassa entry inh, HCV inh, Marburg entry inh)
CCN(CC)c1ccc(/C=C2\SC(=O)N(C(C)C)C2=O)o1	Giardia FBPA inh inconclusive, Lassa entry inh inconclusive, HCV inh 10µM, Marburg entry inh 11µM (no result: HCMV inh)
CC(=O)Nc1ccc(SCC(CC(C)C)N2CCN(CCc3ccccc3)CCC2=O)cc1 (centres undefined)	none (no result: FMDV antiviral, HCMV inh, Lassa entry inh, HCV inh, Marburg entry inh)
C/C(=N\Nc1nc(N)cc(Cl)n1)c1ccc(Cl)c(Cl)c1	HCV inh 11µM
COc1ccc(-c2ccc3c(c2)S(=O)(=O)c2cccc(C(=O)NCCOc4ccccc4Cl)c2C3=O)cc1OC	HCMV inh -98, HCV inh inconclusive (no result: Giardia FBPA inh, Lassa entry inh, Marburg entry inh)
O=C(NCCc1ccccc1)C(=O)NCC1(c2ccccc2)CCCC1	none
O=C(CCNC(=O)c1ccc([N+](=O)[O-])cc1)NC1CCCc2ccccc21 (centres undefined)	Lassa entry inh inconclusive, Marburg entry inh 2µM (no result: Giardia FBPA inh)
CC1(C)Cc2c(c(N3CCOCC3)nc3sc4c(NCCN5CCOCC5)nnnc4c23)CS1	HCV inh 11µM (no result: Lassa entry inh, Marburg entry inh)
Cc1ccc(NC(=O)c2ccc(=O)[nH]n2)cc1S(=O)(=O)Nc1ccc(SC(F)F)cc1	HCV inh 3.2µM (no result: Giardia FBPA inh, Lassa entry inh, Marburg entry inh)
COc1ccc(NC(=O)CC2C(=O)N(c3ccc(C)cc3)C(=O)N2Cc2ccc(C)cc2)cc1 (centres undefined)	none (no result: Giardia FBPA inh, HCV inh)
CCN(CC)CCNC(=O)c1cc(S(=O)(=O)N2CCc3ccccc32)cn1C	none (no result: Lassa entry inh, Marburg entry inh)
COCCOC(=O)C1=C(C)NC(=O)NC1c1ccc(-c2ccc(F)cc2)o1 (centres undefined)	HCMV inh inconclusive
Cc1cc(Cl)n2nc(C)c(-c3ccc(Cl)cc3)c2n1	FMDV antiviral inconclusive, Lassa entry inh 16µM, HCV inh inconclusive, Marburg entry inh inconclusive
C=CCNC(=O)c1ccc2c(c1)S(=O)(=O)c1ccccc1C2=O	HCV inh 25µM (no result: Giardia FBPA inh, Lassa entry inh, Marburg entry inh)
Cc1cc(C(=O)COC(=O)c2cccnc2Cl)c(C)n1CC1CCCO1 (centres undefined)	FMDV antiviral inconclusive, HCV inh inconclusive (no result: Lassa entry inh, Marburg entry inh)
CCOc1ccccc1C1NC(=O)NC(C)=C1C(=O)OC1CCCC1C (centres undefined)	HCMV inh -68, Lassa entry inh inconclusive, Marburg entry inh inconclusive
CCOc1cc(CNCc2ccc(C(=O)O)cc2)ccc1OC	Marburg entry inh inconclusive
COc1cc2c(cc1OC)C(c1ccc(F)cc1)N(c1ccccc1)C(=O)C2 (centres undefined)	none (no result: Giardia FBPA inh, HCV inh)
O=C(Nc1nc(-c2ccc(S(=O)(=O)N3CCCCCC3)cc2)cs1)c1cccs1	FMDV antiviral 10µM, HCV inh inconclusive, Marburg entry inh inconclusive
COC(=O)/C=C1/OC(c2ccccc2)=CC1=O	none (no result: Giardia FBPA inh, FMDV antiviral, HCMV inh, Lassa entry inh, HCV inh)
Cc1ccc(-n2ncc(C(=O)N3CCN(c4ccccc4F)CC3)c2C2CCN(C(=O)OC(C)(C)C)CC2)cc1C	HCMV inh active, Lassa entry inh inconclusive (no result: Giardia FBPA inh, HCV inh, Marburg entry inh)
C[n+]1c(-c2ccccc2)c2cc(N)ccc2c2ccc(N)cc21	Giardia FBPA inh inconclusive, FMDV antiviral inconclusive, HCMV inh -100, HCV inh 2.5µM (no result: Lassa entry inh, Marburg entry inh)
COc1ccc(NS(=O)(=O)c2cccc(C(=O)NNC(=O)c3ccc(C)o3)c2)cc1	none (no result: Giardia FBPA inh, Lassa entry inh, Marburg entry inh)
COc1cc(OC)cc(C(=O)NC(C(=O)N2CCc3ccccc3C2)C(C)C)c1 (centres undefined)	Lassa entry inh inconclusive, Marburg entry inh 11µM
O=C(Oc1ccnc2cc(Cl)ccc12)N1CCOCC1	HCMV inh -76

Source: PubChem
